Measurements published in PubChem BioAssay AID504452 (The Scripps Research Institute Molecular Screening Center, 2011).
Calls of active or inactive are those of the source. No stated cut-off is given here; in the data, active means activation above about 85%; inactive means the rest.

Target: Peroxisome proliferator-activated receptor gamma (Homo sapiens) (UniProt P37231)
Test: PPARg partial agonist activation, primary screen, cell-based, luciferase reporter, luminescence (AID 504452);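 further: Cos-1 cells carrying PPARgamma and a response element luciferase reporter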
Conditions: at 5 µM, stronger effect = higher value; activation (% of full agonist control): measured here: relative to full agonist control

Chain of Peroxisome proliferator-activated receptor gamma (Homo sapiens) (P37231 whole entry, looked up): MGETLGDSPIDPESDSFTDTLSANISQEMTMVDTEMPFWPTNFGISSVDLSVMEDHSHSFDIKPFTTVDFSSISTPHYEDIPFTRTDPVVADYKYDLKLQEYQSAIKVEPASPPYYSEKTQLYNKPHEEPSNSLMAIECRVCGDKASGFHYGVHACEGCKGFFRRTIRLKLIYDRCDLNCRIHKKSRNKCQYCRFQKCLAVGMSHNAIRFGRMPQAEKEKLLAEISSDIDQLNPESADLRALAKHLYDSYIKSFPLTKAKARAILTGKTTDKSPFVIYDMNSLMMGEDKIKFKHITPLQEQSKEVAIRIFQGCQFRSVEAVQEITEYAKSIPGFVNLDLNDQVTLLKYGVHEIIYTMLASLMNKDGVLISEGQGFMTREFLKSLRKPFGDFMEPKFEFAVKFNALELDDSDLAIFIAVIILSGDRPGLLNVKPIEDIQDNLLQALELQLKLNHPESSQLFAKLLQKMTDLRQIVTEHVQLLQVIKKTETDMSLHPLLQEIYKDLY

| SMILES | activation (% of full agonist control) | activation (% of partial agonist control) |
| --- | --- | --- |
| O=C(C1CC(=O)N(c2ccc3c(c2)OCCO3)C1)N1CCN(c2ccccc2O)CC1 (stereo not given) | 31.6% | 69.9% (inactive) |
| Cc1cc(N2C(=O)C(=O)/C(=C(/O)c3ccc(F)cc3)C2c2ccc(F)cc2)no1 (stereo not given) | 31.8% | 70.3% (inactive) |
| CCOc1cc(N2CCOCC2)c(OCC)cc1NC(=O)c1oc2ccccc2c1C | 29.4% | 65.1% (inactive) |
| Cc1cccn2c(CN3CCNC(=O)CC3)c(C(=O)N(C)CCc3ccccc3)nc12 | 36.3% | 80.3% (inactive) |
| COc1ccc(CN(Cc2ccccn2)C(=O)CN2C(=O)C(C)Oc3ccccc32)cc1 (stereo not given) | 38.6% | 85.4% (active) |
| COC(=O)c1cc(C(=O)N2CCN(c3cccc(Cl)c3)CC2)cc([N+](=O)[O-])c1 | 27% | 59.7% (inactive) |
| O=C(Cc1cccc(C(F)(F)F)c1)Nc1cc(S(=O)(=O)N2CCOCC2)ccc1N1CCCC1 | 31.4% | 69.5% (inactive) |
| COc1ccc(-c2nn(-c3ccccc3)cc2/C=C2/SC(=S)N(CCC(=O)O)C2=O)c(C)c1 | 44.4% | 98.3% (active) |
| Cc1ccc(CN2C(=O)N/C(=C\c3cccn3-c3cccc(C(=O)O)c3)C2=O)cc1 | 36.9% | 81.8% (inactive) |
| O=C(O)COc1ccccc1/C=C1\SC(=S)N(NC(=O)c2ccccc2O)C1=O | 41.4% | 91.7% (active) |
| Cc1cc(C)c2nc(N3C(=O)C(O)=C(C(=O)c4ccco4)C3c3ccco3)sc2c1 (stereo not given) | 32.9% | 72.7% (inactive) |
| COc1ccc(NC(=O)CC2C(=O)Nc3ccccc3N2CC(=O)N2CCCC2)cc1 (stereo not given) | 30.4% | 67.3% (inactive) |
| COc1ccccc1-n1cc(C(=O)c2cc(Cl)ccc2O)cc(C#N)c1=O | 44.9% | 99.4% (active) |
| CN(C)c1ccc(C(CNS(=O)(=O)c2cccc([N+](=O)[O-])c2)N2CCOCC2)cc1 (stereo not given) | 31.9% | 70.6% (inactive) |
| COc1cccc(C2/C(=C(/O)c3ccccc3)C(=O)C(=O)N2Cc2ccco2)c1 (stereo not given) | 35.3% | 78.2% (inactive) |
| CCOc1cccc(/C(O)=C2/C(=O)C(=O)N(Cc3cccnc3)C2c2ccco2)c1 (stereo not given) | 30.8% | 68.2% (inactive) |
| O=C(N[C@@H]1CCC(=O)N(CC[C@H](Oc2ccccc2)c2ccccc2)CC1)OCc1ccccc1 | 28.1% | 62.1% (inactive) |
| CCOC(=O)c1c(C)[nH]c(C(=O)Cn2c(=O)c3c(ncn3CC)n(Cc3ccccc3)c2=O)c1C | 29.8% | 66% (inactive) |

| SMILES | activation (% of full agonist control) | activation (% of partial agonist control) |
| --- | --- | --- |
| CN1C(=O)COc2ccc(C(=O)c3oc4ccccc4c3-c3cnc4c(c3)COc3ccccc3-4)cc21 | 8.28% | 18.3% (inactive) |
| Cc1cc(C)c2nc(N3C(=O)C(O)=C(C(=O)c4ccco4)C3c3cccc(O)c3)sc2c1 (stereo not given) | 29% | 64.1% (inactive) |
| COc1cccc(Cn2nc3c4cc(F)ccc4n(Cc4ccc(F)cc4)cc-3c2=O)c1 | 38.8% | 85.9% (active) |
| COc1ccc(/C(O)=C2/C(=O)C(=O)N(Cc3ccco3)C2c2cccs2)cc1 (stereo not given) | 32.1% | 71.1% (inactive) |
| CN(C(=O)CS(=O)(=O)c1cn(CC(=O)N2CCCC2)c2ccccc12)c1ccccc1 | 24.5% | 54.2% (inactive) |
| O=C(C1=C(O)C(=O)N(c2nc3ccc(Cl)cc3s2)C1c1ccco1)c1ccco1 (stereo not given) | 42.1% | 93.2% (active) |
| Cc1ccc2nc(N3C(=O)C(O)=C(C(=O)c4ccco4)C3c3ccc(C)o3)sc2c1 (stereo not given) | 56.8% | 126% (active) |
| COC(=O)c1sc(N2C(=O)C(=O)/C(=C(/O)c3ccc(C)cc3)C2c2ccco2)nc1C (stereo not given) | 37.7% | 83.5% (inactive) |
| Cc1ccc(S(=O)(=O)Nc2ccccc2F)cc1C(=O)N1CCN(c2ccccc2O)CC1 | 33% | 73% (inactive) |
| C[C@H](NC(=O)c1nc[nH]c1C(=O)N1CCc2ccccc2C1)C(=O)OCc1ccccc1 | 29.5% | 65.3% (inactive) |
| CCN(C(=O)CSc1nnc(-c2ccc(F)cc2)c2ccccc12)C1CCS(=O)(=O)C1 (stereo not given) | 34.5% | 76.4% (inactive) |
| O=S(=O)(NCC(c1ccc2c(c1)OCO2)N1CCOCC1)c1ccc(F)cc1 (stereo not given) | 35.4% | 78.4% (inactive) |
| O=C(Cc1c(C(=O)O)[nH]c2ccccc12)Nc1ccc2c(c1)OCO2 | 7.95% | 17.6% (inactive) |
| CC(Oc1cccc(Cl)c1)C(=O)Nc1cc(S(=O)(=O)N2CCOCC2)ccc1N1CCCC1 (stereo not given) | 35.3% | 78.1% (inactive) |
| COc1ccc(O)c(C(=O)c2cc(C#N)c(=O)n(-c3ccc(Cl)cc3)c2)c1 | 40% | 88.5% (active) |
| Cc1nn(CC(=O)N2CCC(N3CCCCC3)CC2)c(=O)c2c1sc1ccccc12 | 27.9% | 61.8% (inactive) |
| O=c1[nH]c2cc3c(cc2cc1CN(CCN1CCOCC1)C(=S)NCC1CCCO1)OCO3 (stereo not given) | 26.6% | 59% (inactive) |
